Records with an inconclusive call do not appear. Activity calls are given as the source filed them. Calls follow the shape of the dose curve; as a rule, active = well fitted cell-killing curve with a large enough effect; inconclusive = small, poorly fitted or top-dose-only effect, or effect the other way; inactive = flat fitted curve, though single readings scatter.
What was measured:
Test in all cases: Primary qHTS to identify gynecologic anti-cancer compounds using libraries of approved drugs and bioactive compounds (AID 1345084); also: nearly all actives have a fitted effect of over 55% in size
Conditions in all cases: Gynecologic cancer cell panel viability, ATPlite luminescence, 48 h; series mostly up to 57.5 µM
[1] = tested on: OV90
How it was run: (§1)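 ATP-based viability (ATPlite), 1,000 cells/well, 16 h pre-incubation, 48 h compound at 37 C, 5% CO2, 15 min RT before read.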

[2] = tested on: PA-1
How it was run: as §1

[3] = tested on: SKOV3
How it was run: as §1

[4] = tested on: Tov-21-G
How it was run: as §1

[5] = tested on: Tov112D
How it was run: as §1
% is scaled to controls: 0 for no effect and ±100 for the full control effect.

C[C@@]12C[C@]3(O)O[C@H](O1)[C@]1(COC(=O)c4ccccc4)[C@H]3C[C@@]12O[C@@H]1O[C@H](CO)[C@@H](O)[C@H](O)[C@H]1O
inactive: Potency [1] | Potency [2] | Potency [3] | Potency [4] | Potency [5]

CCC(Nc1ncnc2nc[nH]c12)c1nc2cccc(F)c2c(=O)n1-c1ccccc1 (stereo not given)
inactive: Potency [1] | Potency [2] | Potency [3] | Potency [4] | Potency [5]

CC1=C2C(O)C(=O)OC(c3ccoc3)C2(C)CCC1O (stereo not given)
inactive: Potency [1] | Potency [2] | Potency [3] | Potency [4] | Potency [5]

CC(C)(O)/C=C/CC(C)(O)C1C(O)CC2(C)C3CCC4C(C)(C)C(=O)CCC4(C)C3CCC12C (stereo not given)
inactive: Potency [1] | Potency [2] | Potency [3] | Potency [4] | Potency [5]

CC(=O)O[C@H]1[C@H](O[C@H]2[C@@H]3C=CO[C@@H](O[C@@H]4O[C@H](CO)[C@@H](O)[C@H](O)[C@H]4O)[C@@H]3[C@@]3(CO)O[C@@H]23)O[C@@H](C)[C@H](OC(=O)/C=C/c2ccccc2)[C@H]1OC(=O)/C=C/c1ccccc1
inactive: activity change, negative = cytotoxicity [1] 3.4% [at 11.6 µM] | activity change, negative = cytotoxicity [2] 16.9% [at 11.6 µM] | activity change, negative = cytotoxicity [3] 5.38% [at 11.6 µM] | activity change, negative = cytotoxicity [4] -0.504% [at 11.6 µM] | activity change, negative = cytotoxicity [5] 5.71% [at 11.6 µM]

C=C1C(=O)O[C@H]2[C@H]1CC/C(C)=C/CC[C@@]1(C)O[C@@H]21
inactive: Potency [1] | Potency [2] | Potency [3] | Potency [4] | Potency [5]

Cc1cccc(-c2[nH]c(Cc3cccc(C(N)=O)c3)nc2-c2ccc3nccnc3c2)n1
inactive: Potency [1] | Potency [2] | Potency [3] | Potency [4] | Potency [5]

— PubChem BioAssay (NCATS)
